Our source for the inhibition values is PubChem BioAssay AID951 (NMMLSC, 2007).

In all, about 190,000 compounds went through this assay and about 140 (0.074%) were called active. The full list was thinned out, with actives kept by preference. A number with no mark means an inactive call. Rule as the data show it: active = inhibition above about 40%.

The target of this test is Bcl-2-like protein 10 (Homo sapiens) (UniProt Q9HD36). As to the kind of experiment: inhibitors of Bim-Bcl-B binding, primary screen, biochemical, multiplexed, human Bcl-2 family (AID 951).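 Also: 0% = tracer peptide without compound and 100% = reference inhibitor peptide.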 The note with it: bead-based flow cytometry, Bim peptide-Bcl-B binding; at 10 µM; active compounds read high.
Bcl-2-like protein 10 (Homo sapiens), sequence (Q9HD36 whole entry, looked up): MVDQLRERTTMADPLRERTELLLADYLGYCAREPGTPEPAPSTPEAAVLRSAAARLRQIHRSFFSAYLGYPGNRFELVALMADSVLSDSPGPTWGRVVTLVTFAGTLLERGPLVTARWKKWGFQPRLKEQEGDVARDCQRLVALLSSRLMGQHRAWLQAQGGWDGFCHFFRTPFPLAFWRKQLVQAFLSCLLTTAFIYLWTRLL
With `COC(=O)c1ccc(C(NC(=O)OCc2ccccc2)/C(C)=C/[C@@H](C)C(=O)NCc2ccc(OC)c(OC)c2)cc1` (stereo partly specified), the inhibition was -7%.

Turning to `COc1cc(C(=O)N[C@@H](C)C(=O)NCc2ccco2)cc(OC)c1OC`, the inhibition was 1%.

`COc1ccc(N2CCN(C(=O)CNS(=O)(=O)c3ccc(C)c(C)c3)CC2)cc1`: the inhibition is -2%.

In the case of `O=C(Nc1ccc(F)cc1)C1CCN(C(=O)c2ccc([N+](=O)[O-])cc2)CC1`, the inhibition is 6%.

Consider `CN(C)C(=O)N1CCNCC1`, for which the inhibition is 0%.

In the case of `CCSC1=NCCN1C(=O)c1ccc(S(=O)(=O)N(CC)CC)cc1`, the inhibition was -5%.

As for `O=C(NC(=S)NC1CCSC1=O)c1ccccc1F` (stereo unspecified), the inhibition was -3%.

As for `CC(C)(C)c1ccc(/C=C2\SC(=O)N=C2N)cc1`, the inhibition was -3%.

For `Cc1cc(Cl)c(S(=O)(=O)NCC2CCCO2)cc1OCC(N)=O` (stereo unspecified), the inhibition was 80% (active).

For the compound `CCOC(=O)c1c(-c2cccc(N)c2)cn2ccccc12`, the inhibition was 17%.

Turning to `C=CCNC(=O)c1ccccc1NC(=O)c1ccc(Cl)c(S(=O)(=O)Nc2cccc(C)c2C)c1`, the inhibition is -5%.

As for `CCOc1cc(N2CCOCC2)c(OCC)cc1NC(=O)c1cc(C)nc2ccccc12`, the inhibition was -6%.

In the case of `CCNC(=O)CC1C(=O)N(c2ccc(F)cc2)C(=O)N1Cc1cccs1` (stereo unspecified), the inhibition is -6%.

With `c1ccc2c(c1)CSc1sccc1C2=C1CCNCC1`, the inhibition is -4%.

As to `CCN(C(=O)CSc1nc2ccccc2n1CC)C1CCS(=O)(=O)C1` (stereo unspecified), the inhibition is -1%.

Take `O=C(COC(=O)Cc1ccc(Br)cc1)Nc1c(F)c(F)c(F)c(F)c1F`: the inhibition was -7%.

Consider `O=C(N/N=C/c1ccco1)c1ccc(NC(=O)C2CC2)cc1`, for which the inhibition was -4%.

`CC1CCCC(NC(=O)COC(=O)[C@@H]2CC(O)CN2S(=O)(=O)c2ccc3c(c2)OCCO3)C1C` (stereo partly specified): the inhibition was -1%.

`O=C(NNC(=O)c1ccc(Cl)cc1Cl)c1cccs1`: the inhibition was -1%.

Regarding `CCNC(=O)COC(=O)CCNC(=O)c1cccc(C)c1`, the inhibition is -4%.

For `COC(=O)c1sc2[nH]c(=S)n(N)c(=O)c2c1C`, the inhibition was -22%.

On to `O=C(NCC1CCCO1)C1CCN(C2CCN(C(=O)C3CCCCC3)CC2)CC1` (stereo unspecified), for which the inhibition was 0%.

With `CCc1nccn1S(=O)(=O)c1cccc([N+](=O)[O-])c1`, the inhibition is -2%.

In the case of `O=C(CSc1nn(-c2ccc(F)cc2)c(=S)s1)NC1CCS(=O)(=O)C1` (stereo unspecified), the inhibition was -1%.

As for `Cc1c(CN2CCCCC2)c(O)n(CCO)c(=O)c1C#N`, the inhibition is -3%.

On to `Cc1cc(Cl)c(S(=O)(=O)NCCC(=O)O)cc1OCC(N)=O`, for which the inhibition is -7%.

Turning to `COc1ccc(C(=O)Nc2sc(C)c(C)c2CN2CCOCC2)cc1`, the inhibition is -7%.

For `O=[N+]([O-])c1cccc(/C([O-])=C(/C(=S)Nc2ccccc2F)[n+]2ccccc2)c1`, the inhibition is -16%.

For the compound `CCC1(CC)NC(=O)N(Cc2nc3ccccc3s2)C1=O`, the inhibition was -3%.

Turning to `CCCC1NC(=S)NC(C)=C1C(C)=O` (stereo unspecified), the inhibition was -2%.

On to `C/C(=N/NC(=O)CSc1ccccn1)c1ccc([N+](=O)[O-])cc1`, for which the inhibition is -2%.

As for `CC(C)(C)NC(=O)COC(=O)c1cc(Cl)ccc1[N+](=O)[O-]`, the inhibition is 0%.

For the compound `CCN(CC)S(=O)(=O)c1ccc(N2CCCC2)c(NS(=O)(=O)c2cccs2)c1`, the inhibition is -5%.

Turning to `CNC(=O)C(=O)N/N=C/c1ccccn1`, the inhibition is 2%.

`Cn1c(-c2sccc2OCc2cccc(C(F)(F)F)c2)n[nH]c1=S`: the inhibition is -24%.

`Cc1ccc(COc2ccc(C(=O)NN)cc2)cc1`: the inhibition was -3%.

In the case of `NC(=O)c1ccccc1N=Cc1ccc2ccccc2c1`, the inhibition is -4%.

With `CS(=O)(=O)Nc1cccc(-c2cn3ccccc3n2)c1`, the inhibition is -2%.

As to `Nc1nnnn1CC(=O)N/N=C/c1ccc(-c2cccc(Cl)c2)o1`, the inhibition was -4%.

As to `CC(=O)NS(=O)(=O)c1ccc(NC(=O)C2C3C=CC(C3)C2C(=O)O)cc1` (stereo unspecified), the inhibition is -5%.

Regarding `Cc1cccc(C(=O)N2CCC(c3nc4ccccc4s3)CC2)c1`, the inhibition is -2%.

Turning to `Cc1ccccc1NC(=O)CSC1=NCCN1`, the inhibition was -6%.

In the case of `CCC(C(=O)OCC(=O)Nc1c(Cl)cc(Cl)cc1Cl)c1ccccc1` (stereo unspecified), the inhibition is -7%.

As to `OCC1(Cc2ccccc2C(F)(F)F)CCN(Cc2cccc3cnccc23)CC1`, the inhibition was 0%.

Turning to `Cc1cc(C)n(CC(=O)Nc2ccc([N+](=O)[O-])cc2)n1`, the inhibition is 0%.

As for `CC(C)(C)C(=O)CSc1nc2ccccc2o1`, the inhibition is -4%.

With `Cn1ncc2c(NNC(=O)Cc3cccc4ccccc34)ncnc21`, the inhibition is -3%.

Take `O=C(COc1ccccc1[N+](=O)[O-])NC1CC1`: the inhibition is -4%.

Regarding `CC(=O)C1C(c2ccc(Cl)cc2)c2c(n[nH]c2C)CC1(C)O` (stereo unspecified), the inhibition was -4%.

Turning to `Cc1cccc(C(=O)OC(C)CN2CCN(C)CC2)c1` (stereo unspecified), the inhibition is -4%.

With `Fc1ccccc1N=C1Nc2cccc3cccc1c23`, the inhibition is -4%.

For the compound `O=C(CSc1nncn1-c1cccnc1)N1CCOCC1`, the inhibition was -6%.

Take `CC(=O)c1c(N2CCN(c3ccc(F)cc3)CC2)nc(=S)n(-c2ccccc2)c1C`: the inhibition is -11%.

With `O=C(NCCCn1ccnc1)C(=O)c1cn(CC(=O)N2CCCCCC2)c2ccccc12`, the inhibition was 0%.

For the compound `C/C(=N\NC(=O)c1cccc(N2CCCC2=O)c1)c1ccc(N)cc1`, the inhibition was -7%.

`COc1ccc(-c2nn(-c3ccccc3)cc2/C=C\C(=O)N2CCOCC2)cc1[N+](=O)[O-]`: the inhibition is -1%.

`CCCCN(CC(=O)NC(C)(C)C)C(=O)C(=O)Nc1ccc2c(c1)OCCO2`: the inhibition is 1%.

On to `CCN(CC)CCNC(=O)c1ccc(NS(=O)(=O)c2ccc3c(c2)OCCO3)cc1`, for which the inhibition was 0%.

In the case of `CCOC(=O)C(C)Oc1cccc2c(=O)n(CC(=O)NCCc3ccc(OC)c(OC)c3)ccc12` (stereo unspecified), the inhibition was -3%.

As for `COc1cc(C2/C(=C(\O)c3ccc4c(c3)CC(C)O4)C(=O)C(=O)N2Cc2ccco2)ccc1O` (stereo unspecified), the inhibition was 1%.

With `NS(=O)(=O)c1ccc(NC(=S)Nc2ccc(Br)c(Cl)c2)cc1`, the inhibition was -9%.

As to `Cc1ccc(Nc2nc(CSc3nnc(-c4ccncc4)n3-c3ccccc3C)cs2)cc1`, the inhibition was -11%.

For `CN1CCN(CCNC(=O)Nc2ccc([N+](=O)[O-])cc2)CC1`, the inhibition is -5%.

For `CN(C)c1ccc(/C=N/N(Cc2ccccc2)c2ccccc2)cc1`, the inhibition was -3%.

As to `Cc1ccc(C(=O)Nc2ccc(C)c(S(=O)(=O)N(C)C)c2)s1`, the inhibition was 0%.

`N/C(=N/O)c1cccn1Cc1ccccc1[N+](=O)[O-]`: the inhibition was -4%.

For the compound `Cc1ccc(/C=N/NC(=O)CNC(=O)COc2ccccc2)o1`, the inhibition is -7%.

As to `OCC1(CCOc2ccccc2)CCN(Cc2cn[nH]c2-c2ccccc2)CC1`, the inhibition was -2%.

On to `O=C(CC1SCCNC1=O)Nc1ccc(Cl)c(Cl)c1` (stereo unspecified), for which the inhibition is -1%.

`CC(C)C(=O)NCc1cc(-c2ccc(Cl)cc2)no1`: the inhibition is 5%.

With `Cc1ccc(S(=O)(=O)N2CCOCC2)cc1C(=O)OC1CCCCC1=O` (stereo unspecified), the inhibition was -7%.

On to `O=C(O)c1ccc(NS(=O)(=O)c2ccc3c(c2)C(=O)c2cc(S(=O)(=O)Nc4ccc(C(=O)O)cc4)ccc2-3)cc1`, for which the inhibition was -6%.

For the compound `O=C(Nc1ccc(Br)cn1)c1ccc([N+](=O)[O-])cc1Cl`, the inhibition is -6%.

On to `CC(NC(=O)COC(=O)c1ccc2c(c1)OCO2)c1ccccc1` (stereo unspecified), for which the inhibition was 0%.

On to `Cc1ccn(-c2cccc(-n3ccc(C)n3)n2)n1`, for which the inhibition is 0%.

For `Cc1nc(CC(=O)NNS(=O)(=O)c2ccc(F)c(Cl)c2)cs1`, the inhibition was 1%.

With `CC(O)C(NS(=O)(=O)c1ccc(Cl)cc1)C(=O)OCc1cc([N+](=O)[O-])cc2c1OCOC2` (stereo unspecified), the inhibition is 0%.

With `CCN(CCn1cccn1)Cc1cn[nH]c1-c1ccc(OC)cc1F`, the inhibition is -4%.

On to `Cc1ccc(C(C)NC(=O)Cn2nc(C)c([N+](=O)[O-])c2C)cc1` (stereo unspecified), for which the inhibition is -3%.

Take `Clc1ccc(CSc2nnc(/C=C/c3ccccc3)o2)c(Cl)c1`: the inhibition is -9%.

As for `O=C(CC1NCCc2ccccc21)Nc1cccc(Cl)c1` (stereo unspecified), the inhibition is -1%.

As to `CC(=O)Nc1cccc([N+](=O)[O-])c1`, the inhibition was -4%.

For the compound `O=C(C(Cl)Cl)N1CCN(c2ccccn2)CC1`, the inhibition is -1%.

Take `Cc1nc2ccccc2n1CC(=O)N/N=C/c1cccs1`: the inhibition was -6%.

On to `Cc1ccccc1C(=O)OC1OC(=O)C(Cl)=C1Nc1ccccc1` (stereo unspecified), for which the inhibition is -2%.

Regarding `CCOc1ccc(NC(=O)CSc2nc3ccccc3c(=O)n2Cc2cccs2)cc1`, the inhibition was -7%.

Consider `O=c1c(-c2ccccc2)cnc2n1CCS2`, for which the inhibition was -2%.

Consider `Cc1cccc(NC(=S)N(CCN(C)C)C(C)c2ccco2)c1` (stereo unspecified), for which the inhibition is 0%.

Consider `COCCN(Cc1nc(-c2ccc(C(F)(F)F)cc2)no1)C(C)C`, for which the inhibition was -5%.

Turning to `CCO[C@H]1OC(C(=O)N2CCN(Cc3ccccc3)CC2)=C[C@@H](c2cn(C(C)=O)c3ccccc23)[C@@H]1CCCO`, the inhibition was -3%.

With `Cc1ccc2nc(-c3ccncc3)cc(C(=O)Nc3ccc(OC(F)F)cc3)c2c1`, the inhibition is 1%.

Regarding `O=C(CP(=O)(c1ccccc1)c1ccccc1)N1CCOCC1`, the inhibition was -6%.

For `CN(C)c1ccc(C(=S)N2CCN(C(=S)Nc3ccc(Cl)cc3)CC2)cc1`, the inhibition is -6%.

As to `O=C(CCc1ccccc1)Nc1ccc(NC(=O)C2CCCCC2)nc1`, the inhibition is 0%.

As to `CN(Cc1ccccn1)Cc1nc(-c2ccc(Cl)cc2)no1`, the inhibition is -6%.

As for `Cc1ccc(NC(=O)O/N=C/c2cccc([N+](=O)[O-])c2)cc1`, the inhibition was 0%.

Regarding `N#Cc1ccccc1NC(=O)COc1c(Br)cc(Br)c2cccnc12`, the inhibition was -7%.

Turning to `CCCCc1ccc(NC(=S)N2CCCC(CO)C2)cc1` (stereo unspecified), the inhibition was -7%.

In the case of `COc1ccccc1N1CCN(CC(=O)NC(=O)NCc2ccco2)CC1`, the inhibition is -9%.

Turning to `Cc1cccc(-n2c(SCC(=O)Nc3cccc(S(=O)(=O)NC4=NCCCCC4)c3)nc3ccccc3c2=O)c1C`, the inhibition was -4%.

Consider `O=C(CSC1CC(=O)N(CCc2ccccc2)C1=O)Nc1ccc(Cl)cc1` (stereo unspecified), for which the inhibition is -5%.

Take `CC1=NN(C(=O)CCCc2ccccc2)C(O)(C(F)(F)F)C1` (stereo unspecified): the inhibition is -2%.

With `O=C1N(c2ccc(Cl)cc2)C(c2ccc(Cl)cc2)N2CCCN12` (stereo unspecified), the inhibition is -11%.

Regarding `COc1cccc(-c2ccc(C#N)c(SCC(=O)NCCc3ccc(Cl)cc3)n2)c1`, the inhibition was -12%.

On to `Cc1cc(C)c2nc(-c3cccnc3)cc(C(=O)Nc3ccc(S(=O)(=O)Nc4onc(C)c4C)cc3)c2c1`, for which the inhibition is -1%.

Take `Cc1c(Br)c([N+](=O)[O-])nn1CC(=O)Nc1sc2c(c1C(=O)OC(C)C)CCC(C)C2` (stereo unspecified): the inhibition was 2%.

As a reminder, the inhibition is the relative decrease from the control value, in per cent.
